Laboratory results from PubChem BioAssay (Tox21).
Records with an inconclusive call do not appear. Values without a mark were called inactive. Calls follow the shape of the dose curve; as a rule, active = well fitted activation curve with a large enough effect in the repeat runs; inconclusive = weak or mixed curves; inactive = flat fitted curve, though single readings scatter.
% is scaled to controls: 0 for no effect and ±100 for the full control effect.

Experiment: A CellTox Green Cytotoxicity Assay to monitor cytotoxicity in HepG2 cells - 24 hour (AID 1224878); also: nearly all actives have a fitted effect of over 45% in size
Details: CellTox Green fluorescence; series mostly up to 76.8 µM; cytotoxicity: at the top concentration
Description: National Center for Advancing Translational Sciences [NCATS]
NIH Chemical Genomics Center [NCGC]
U.S. Environmental Protection Agency [EPA]
National Institutes of Environmental Health Sciences [NIEHS]
National Toxicology Program [NTP]
Cell-based models are critical for drug discovery. Determining the natural cytotoxic effects resulting from test compounds is an essential research activity. A CellTox Green Cytotoxicity Assay to monitor cytotoxicity in real time of continues cell culture during 40 hours of the compound treatment was used to screen Tox21 10K library compounds in HepG2 cells. CellTox Green Cytotoxicity Assay is a nonlytic, homogeneous, biofluorescent method to measure cytotoxicity in cell culture after experimental manipulation. The assay system uses a proprietary asymmetric cyanine dye that is excluded from viable cells but preferentially stains the dead cell's DNA. […] Viable cells produce no appreciable increases in fluorescence. Therefore, the fluorescence signal produced by the binding interaction with dead cell DNA is proportional to cytotoxicity.
The mixture of HepG2 cell suspension and reagents were dispensed at 600cells/6 ul/well in 1536-well tissue culture treated black solid bottom plates using a Multidrop dispenser. After the assay plates were incubated at a 37 C/5% CO2 incubator for 5 hours, 23 nL of compounds dissolved in DMSO, positive and negative controls was transferred to the assay plate by a pintool work station. The plates were incubated at 37 C for 40 hours. The fluorescence intensity were measured at 0h, 8h, 16h, 24h, 32h and 40h time points using ViewLux plate reader during compound treatment.
For O=C1CCCc2c(O)cccc21, the “cytotoxicity” value was -1.67% [at 35.3 µM].
In the case of Clc1ccc2c(c1)Nc1ccccc1S2, the “cytotoxicity” value is reported as -17.1% [at 35.3 µM].
For CN(C)c1ccncc1, the “cytotoxicity” value was -2.08%.
In the case of CC(C)OCCO, the “cytotoxicity” value is reported as -2.26%.
In the case of CN(C)CCc1c[nH]c2ccc(C[C@H]3COC(=O)N3)cc12, the “cytotoxicity” value is reported as -3.27% [at 35.3 µM].
With NCC1CCC(C(=O)Oc2ccc(CCC(=O)O)cc2)CC1 (stereo not given) the “cytotoxicity” value was -23.3% [at 35.3 µM].
For CCCCS, the “cytotoxicity” value was -1.5%.
For CC(=O)SC[C@@H](C)C(=O)N1CCC[C@H]1C(=O)N[C@@H](Cc1ccccc1)C(=O)O, the “cytotoxicity” value was -8.01% [at 35.3 µM].
In the case of O=C1Nc2ccccc2C1=O, the “cytotoxicity” value is reported as -8.39%.
In the case of O=C(CCBr)N1CCN(C(=O)CCBr)CC1, the “cytotoxicity” value is reported as 0.867% [at 35.3 µM].
For CC(=O)Nc1ccc(S(=O)(=O)Nc2cc(C)on2)cc1, the “cytotoxicity” value was -14.1% [at 35.3 µM].
For C=CCn1cc[n+](C)c1, the “cytotoxicity” value was 0.96%.
With c1cc2ccc3ccc4ccc5cccc6c(c1)c2c3c4c56 the cytotoxicity was -19.8% [at 2.72 µM].
For Nc1cc(S(=O)(=O)O)ccc1O, the “cytotoxicity” value was 1.5%.
With CCCc1ncc(C(=O)O)s1 the “cytotoxicity” value was 4.29% [at 35.3 µM].
For CC(=O)Nc1ccc(OCCOCCOc2ccc(NC(C)=O)cc2)cc1, the “cytotoxicity” value was -4.59% [at 35.3 µM].
For C=C(C)C(=O)OCCOC1CC2CC1C1C=CCC21 (stereo not given), the “cytotoxicity” value was -2.36%.
In the case of CC(O)C(CO)C(C)O (stereo not given), the “cytotoxicity” value is reported as -9.37%.
In the case of C/C=C(\C)C(=O)OC/C=C(\C)CCC=C(C)C, the “cytotoxicity” value is reported as -0.442%.
With CN(C)CCC[C@@]1(c2ccc(F)cc2)OCc2cc(C#N)ccc21 the “cytotoxicity” value was 11% [at 35.3 µM].
In the case of Cc1ccc(OC(=O)CC(C)C)cc1, the “cytotoxicity” value is reported as 20.8%.
In the case of CNC(C)=O, the “cytotoxicity” value is reported as -13.1%.
In the case of CC(=O)OCC(=O)[C@@]1(O)CC[C@H]2[C@@H]3CCC4=CC(=O)C=C[C@]4(C)[C@H]3[C@@H](O)C[C@@]21C, the “cytotoxicity” value is reported as 4.09% [at 35.3 µM].
With CCN(CC)CC the “cytotoxicity” value was 0.62%.
With COc1cc(S(N)(=O)=O)cc(C(=O)O)c1OC the “cytotoxicity” value was -2.05% [at 35.3 µM].
With CN1C(CCl)Nc2cc(Cl)c(S(N)(=O)=O)cc2S1(=O)=O (stereo not given) the “cytotoxicity” value was -2.21% [at 35.3 µM].
With CCCC(=O)CC the “cytotoxicity” value was 0.259%.
In the case of COc1cnc(NS(=O)(=O)c2ccc(N)cc2)nc1, the “cytotoxicity” value is reported as -17.5% [at 35.3 µM].
With O=S(=O)(O)CC(O)CCl (stereo not given) the “cytotoxicity” value was 8.29%.
In the case of O=P(O)(O)C(O)(Cc1cccnc1)P(=O)(O)O, the “cytotoxicity” value is reported as -12% [at 35.3 µM].
In the case of Cc1ccc2cccnc2c1, the “cytotoxicity” value is reported as -1.29%.
In the case of CCC(C)(C)C, the “cytotoxicity” value is reported as -0.432%.
For CC(C)CC(O)Cc1ccccc1 (stereo not given), the “cytotoxicity” value was 3.15%.
With CCOC(=O)CN1CCCC1=O the “cytotoxicity” value was -15.5% [at 35.3 µM].
For C/C(Cl)=C/CCl, the “cytotoxicity” value was -1.41%.
In the case of CCCCN(CCCC)CCCCCCN(CCCC)CCCC, the “cytotoxicity” value is reported as -8.89%.
With CCOC(=O)c1ccc(N(C)C)cc1 the “cytotoxicity” value was -1.92%.
In the case of COc1cc2nc(N3CCN(C(=O)C4CCCO4)CC3)nc(N)c2cc1OC (stereo not given), the “cytotoxicity” value is reported as -11.9% [at 35.3 µM].
For Cc1cc(N)no1, the “cytotoxicity” value was 3.43%.
With c1coc(Cn2cccc2)c1 the “cytotoxicity” value was 4.72%.
